Data as given in PubChem BioAssay AID743279 (National Center for Advancing Translational Sciences (NCATS), 2014).
Among all 360,000 compounds or so, about 17,000 (4.7%) were called active. Not shown: some 5% with an inconclusive outcome. For the sample, actives were picked, then their nearest neighbours and some compounds at random. Values without a mark were called inactive. No stated cut-off is given here; in the data, active means activity change below about -50%; inconclusive means mostly about -30% to -49%; inactive means weaker than that.

Assay: qHTS for Inhibitors of Inflammasome Signaling: IL-1-beta AlphaLISA Primary Screen
Details: THP-1 LPS/ATP IL-1B secretion, 16 h; at 57.5 µM, stronger effect = lower value
Summary of the method: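 Secreted IL-1B measured by AlphaLISA bead assay after 16 h compound exposure of THP-1 cells; compounds (final up to 57.5 uM) added 1 h before LPS (250 ng/mL) and ATP (1.25 mM) stimulation; lower signal means less secretion.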
On the % scale 0 is the no-effect control and ±100 the full control effect.

SMILES | activity change
O=C(/C=C/c1ccco1)NC(=S)Nc1ccccc1Br | -18.4%
C[C@H](CO)N1C[C@H](C)[C@@H](CN(C)S(=O)(=O)c2ccc(Oc3ccccc3)cc2)OCc2cn(nn2)CCCC1=O | 4.67%
Cc1[nH]c(N)nc(=S)c1CCCNc1ccccc1 | 5.82%
Cc1oc2c(c1C(=O)N1CCOCC1)C(=O)c1ccccc1C2=O | -0.813%
O=C(Nc1nonc1-c1ccc(Cl)cc1)c1ccco1 | 26.6%
COc1ccccc1Cc1c(-c2ccc(Cl)cc2)nc2ccc(Cl)cn12 | 16.9%
Cc1ccc(S(=O)(=O)N[C@H]2CCC[C@@H]2O)cc1 | 6.2%
CC(=O)c1cccc(-c2cnc3c(NC=O)cc(-c4ccccc4Oc4ccccc4)cn23)c1 | 98.2%
Cc1ccc(C(=O)N/C(=C\c2cn(S(=O)(=O)N(C)C)c3ccccc23)C(=O)N2CCCC2)cc1 | -17.6%
CCCCCCNS(=O)(=O)c1ccccc1Br | 14%
COc1cc(CCC(=O)N2CCN(c3ccccc3Cl)CC2)cc(OC)c1OC | 7.36%
Cc1ccc(N2NC(=O)/C(=C/C=C/c3ccco3)C2=O)cc1C | -62.6% (active)
COc1ccc(NC(=O)CN(C)C(=O)c2cc(C)oc2C)cc1 | 24%
COCCNC(=O)C1C(=O)Nc2ccccc2C(=O)N1c1ccc2c(c1)OCCO2 (configuration not stated) | 23.8%
CCc1ccc(OCC(=O)NCC(c2ccc(Cl)cc2)N2CCCCC2)cc1 (configuration not stated) | -99.8% (active)
CCN1CCCC1CNc1ncnc2c1[nH]c1ccc(F)cc12 (configuration not stated) | -94.3% (active)
O[C@@H]1C[C@H](c2ccccc2)N(Cc2cccs2)C[C@H]1n1cc(C2CC2)nn1 | -20.7%
COc1ccc(CN2CCN(Cc3cn(C)nc3-c3ccccc3)CC2CCO)c(C)c1C (configuration not stated) | -57.9% (active)
C=CCN1CCN(c2ccncc2S(=O)(=O)N2CCN(C)CC2)CC1 | -7.51%

SMILES | activity change
Cc1nnc(N/N=C/c2ccccn2)[nH]c1=O | 266%
COc1cc2cc(C(=O)N/N=C/c3cccc(OC)c3OC)[nH]c2cc1OC | -70% (active)
CSc1ncc(C(=O)NCCCc2ccccc2)c(C)n1 | 0%
Cc1ccc(-c2cnc(C(O)c3cc(Cl)cc(Cl)c3)[nH]2)cc1 (configuration not stated) | 6.64%
O=C(CCc1ccccc1)Nc1ccc(NC(=O)C2CCCCC2)nc1 | -9.78%
Cc1cccc(NC(=O)CSc2nc3[nH]ncc3c(=O)[nH]2)c1 | 9.71%
CCCc1ccc(S(=O)(=O)N2CCN(C(=O)c3cc(C)on3)CC2)cc1 | 21.7%
CCCCC(=O)N(C)c1c(CC)nc2c(OCc3ccc(Cl)cc3Cl)cccn12 | -54% (active)
COc1cc2c(=O)n(C)c3ccccc3c2cc1OC | -24.4%
O=C1NC(c2ccccc2)Cc2ccncc21 (configuration not stated) | -2.81%
Cc1ccc(C(=O)N2CCCC(c3ccccc3)=N2)cc1 | -5.32%
COCC1CCCCN1C(=O)c1cc(COc2ccc(C)c(C)c2)on1 (configuration not stated) | 22.6%
COc1cc(F)ccc1-c1cc(C(=O)NCC2CCCCC2)[nH]n1 | -19.4%
COc1ccc(OC)c(/C=C/C(=O)OCC(=O)Nc2ccc3c(c2)OCCO3)c1 | 37.8%
O=C1OCCOC2CCCc3oc(-c4ccccc4)c1c32 (configuration not stated) | 10.6%
O=C(Cc1ccc(F)cc1)N1CCN=C1SCc1cccc([N+](=O)[O-])c1 | 26.2%
Cc1ccc(-c2c[n+](CC(=O)Nc3ccccc3)c3n2CCC3)cc1 | -60.8% (active)
COC(=O)CNS(=O)(=O)c1ccc(OC)cc1 | -22.2%
Brc1ccc2nc(-c3ccccc3)c(Cc3ccccc3)n2c1 | 28.2%

SMILES | activity change
Cc1cccc(NC(=O)c2ccc([N+](=O)[O-])o2)c1 | -102% (active)
CC1CCC2(CC1)NC(=O)N(CC(=O)NCc1ccco1)C2=O (configuration not stated) | 5.54%
COc1ccc(OC)c(C(O)c2ncc(-c3cccc(C(F)(F)F)c3)[nH]2)c1 (configuration not stated) | 0%
COc1cc(CNC2CCCCC2)c(Br)cc1OC1CCCC1 | -64.3% (active)
C[C@@H]1CCCCO[C@H](CN(C)Cc2ccccc2)[C@@H](C)CN([C@H](C)CO)C(=O)c2cc(NS(=O)(=O)c3ccc(Cl)cc3)ccc2O1 | -50.8% (active)
CCOc1ccc(-n2c(SCC(=O)Nc3ccc(OC)cc3)nc3sc4c(c3c2=O)CCN(C)C4)cc1 | -16%
C=CCOc1c(Br)cc(/C=N\n2nnnc2N)cc1OC | 0%
CCOc1ccc(CCN2C(=S)N([C@@H](CC(C)C)CN3CCC[C@@H]3CN3C(=S)NC[C@@H]3Cc3ccc(O)cc3)C[C@@H]2Cc2ccc(O)cc2)cc1 | -64.1% (active)
COc1ccc2c(CC(=O)OCC(=O)NC(N)=O)coc2c1 | 0%
CC1(C(=O)Nc2cccc3c2CCCC3)CCN1C(=O)C1(c2ccccc2)CC1 (configuration not stated) | 2.24%
O=C(NC1CCCC1)C1c2ccccc2OCC(=O)N1Cc1ccccc1 (configuration not stated) | 27.8%
Cc1cc(NC(=O)COc2ccc([N+](=O)[O-])cc2)no1 | -22.5%
O=C(Nc1cccnc1)c1ccc(Cl)cc1[N+](=O)[O-] | 0%
CCCCn1nnnc1C(c1cccc(OC)c1OC)N1CCN(C/C=C/c2ccccc2)CC1 (configuration not stated) | -23.9%
CSc1nnc2c(n1)OC(c1cn(C)c3ccccc13)N(C(C)=O)c1ccccc1-2 (configuration not stated) | 0.333%
C[C@H]1COc2cc(N3CCSCC3)ccc2S(=O)(=O)N1 | 26.2%
CC(C)(C)c1ccc(/C=C2\SC(=O)N=C2N)cc1 | 3.39%
CCN(CC(=O)Nc1c(F)cccc1F)C(=O)c1ccc(-c2ccc(C(C)=O)cc2)o1 | -9.45%
COc1ccc(C(C)(O)c2nc(-c3ccc(C)c(C)c3)cs2)cc1 (configuration not stated) | 22%
